Laboratory results published in PubChem BioAssay AID1159580 (chemical genetic matrix, 2015).
Values joined by “and” are separate entries in the source; they are usually repeats but may differ in a detail not shown here. Equal values may be shown once. Out of some 5,500 compounds screened, about 2,000 (36%) were called active. Not shown: some 18% with an inconclusive outcome. Cut-off read from the data, not from the text of the source: active = normalized growth mostly below about 0.91 (no sharp cut-off); inconclusive = no clear call, values can overlap the other calls; inactive = mostly above about 0.92. The list shows a part of the results.

Assay: chemical genetic growth profiling, strain panel (AID 1159580);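 note: tested at 20 µM; growth read once vehicle control cultures reached saturation at 30 °C; 1 = growth at the plate median or of vehicle wells; lower values mean less growth of the strain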
Conditions: S. cerevisiae deletion strains, growth OD

Measured: normalized growth

CC(C)[N+](C)(CCOC(=O)C1c2ccccc2Oc2ccccc21)C(C)C
inactive: locus YAL013W, strain DEP1, hits give low values 1.01 | locus YAL021C, strain ccr4, hits give low values 1.01 | locus YAL026C, strain drs2, hits give low values 1.03 | locus YAL030W, strain snc1, hits give low values 1.02 | locus YAL040C, strain CLN3, hits give low values 1.01 | locus YBL061C, strain skt5, hits give low values 0.989 | locus YBR009C, strain hhf1, hits give low values 0.997 | locus YBR021W, strain FUR4, hits give low values 1.02 | locus YBR023C, strain chs3, hits give low values 1.02 | locus YBR171W, strain sec66, hits give low values 1.01 | locus YBR229C, strain ROT2, hits give low values 0.997 | locus YBR231C, strain swc5, hits give low values 1.01 | locus YBR279W, strain paf1, hits give low values 0.99 | locus YCL011C, strain gbp2, hits give low values 1.01 | locus YCL016C, strain dcc1, hits give low values 1.01 | locus YCL029C, strain bik1, hits give low values 1.01 | locus YCL061C, strain MRC1 (second series), hits give low values 1.01 | locus YCL069W, strain vba3, hits give low values 0.993 | locus YCR088W, strain abp1, hits give low values 1.01 | locus YDL005C, strain med2, hits give low values 1.02 | locus YDL035C, strain GPR1, hits give low values 1.01 | locus YDL040C, strain nat1, hits give low values 0.996 | locus YDL074C, strain BRE1, hits give low values 1.02 | locus YDL101C, strain DUN1, hits give low values 1 | locus YDL134C, strain PPH21, hits give low values 1 | locus YDL185W, strain tfp1, hits give low values 1 | locus YDL192W, strain arf1, hits give low values 1.01 | locus YDR001C, strain nth1, hits give low values 0.996 | locus YDR069C, strain doa4, hits give low values 1 | locus YDR101C, strain arx1, hits give low values 0.997 | locus YDR137W, strain rgp1, hits give low values 1.01 | locus YDR150W, strain NUM1, hits give low values 1.01 and 1 | locus YDR159W, strain sac3, hits give low values 0.987 | locus YDR162C, strain NBP2, hits give low values 1.02 | locus YDR195W, strain ref2 0.976 | locus YDR297W, strain sur2, hits give low values 0.999 | locus YDR318W, strain mcm21, hits give low values 1.01 | locus YDR334W, strain swr1, hits give low values 1 | locus YDR335W, strain msn5, hits give low values 1.01 | locus YDR363W, strain ESC2, hits give low values 1.05 | locus YDR388W, hits give low values 1.01 | locus YDR392W, strain spt3, hits give low values 0.98 | locus YDR502C, strain sam2, hits give low values 1 | locus YEL003W, strain gim4, hits give low values 1 | locus YEL037C, strain rad23, hits give low values 0.995 | locus YEL061C, strain CIN8 (second series), hits give low values 0.995 | locus YEL061C, strain CIN8, hits give low values 1.01 | locus YER002W, strain NOP16, hits give low values 1.02 | locus YER015W, strain faa2, hits give low values 1.01 | locus YER016W, strain bim1, hits give low values 1.01 | locus YER110C, hits give low values 1 | locus YER111C, strain swi4, hits give low values 0.993 | locus YER155C, strain BEM2 (second series), hits give low values 0.955 | locus YER155C, strain BEM2, hits give low values 1.01 | locus YER167W, strain BCK2, hits give low values 1.01 | locus YFR010W, strain ubp6, hits give low values 0.994 | locus YGL078C, strain dbp3, hits give low values 1.01 | locus YGL086W, strain mad1, hits give low values 0.998 | locus YGL167C, strain pmr1, hits give low values 0.997 | locus YGL173C, strain kem1, hits give low values 1 | locus YGL227W, strain vid30, hits give low values 1.02 | locus YGL240W, strain doc1, hits give low values 0.983 | locus YGL248W, strain PDE1, hits give low values 0.997 | locus YGL253W, strain hxk2, hits give low values 1.02 | locus YGR078C, strain PAC10, hits give low values 1 and 1.01 | locus YGR135W, strain pre9, hits give low values 1.01 | locus YGR229C, strain SMI1, hits give low values 1.02 | locus YGR252W, strain gcn5, hits give low values 0.956 | locus YHR013C, strain ard1, hits give low values 1.04 | locus YHR027C, strain rpn1, hits give low values 1.01 | locus YHR030C, strain SLT2, hits give low values 1 and 1.05 | locus YHR079C, strain IRE1 (second series), hits give low values 1.01 | locus YHR079C, strain IRE1, hits give low values 1.05 | locus YHR094C, strain hxt1, hits give low values 1 | locus YHR129C, strain ARP1, hits give low values 1 | locus YHR142W, strain chs7, hits give low values 0.994 | locus YHR200W, strain rpn10, hits give low values 1.01 | locus YIL066C, strain RNR3, hits give low values 1.01 | locus YIL073C, strain SPO22, hits give low values 1.03 | locus YIL125W, strain kgd1, hits give low values 1.01 | locus YIR030C, strain dcg1, hits give low values 1.01 | locus YJL092W, strain hpr5, hits give low values 1 | locus YJL095W, strain BCK1 (second series), hits give low values 1.01 | locus YJL095W, strain BCK1, hits give low values 0.996 and 1.01 | locus YJL115W, strain asf1, hits give low values 1 | locus YJL129C, strain trk1, hits give low values 1.01 | locus YJL134W, strain LCB3, hits give low values 1.01 | locus YJL154C, strain vps35, hits give low values 1.01 | locus YJL164C, strain tpk1, hits give low values 0.995 | locus YJL166W, strain qcr8, hits give low values 0.98 | locus YJL168C, strain set2, hits give low values 1 | locus YJL187C, strain SWE1 (second series), hits give low values 1 | locus YJR043C, strain POL32, hits give low values 1 | locus YJR066W, strain TOR1, hits give low values 0.985
